Screens deposited in PubChem by National Center for Advancing Translational Sciences (NCATS).
FLuc modulator: qHTS profiling assay for firefly luciferase inhibitor/activator using purifed enzyme and Km concentrations of substrates (counterscreen for miR-21 project); hit rate 6.9% among 360,000; AID 588342, 2011; Potency, µM (top dose mostly 57.5 µM), actives largely listed as inhibitors; purified FLuc, Km substrates, luminescence inhibition; note: nearly all actives have a fitted effect of over 55% in size
Target sequence (P08659 whole entry, looked up): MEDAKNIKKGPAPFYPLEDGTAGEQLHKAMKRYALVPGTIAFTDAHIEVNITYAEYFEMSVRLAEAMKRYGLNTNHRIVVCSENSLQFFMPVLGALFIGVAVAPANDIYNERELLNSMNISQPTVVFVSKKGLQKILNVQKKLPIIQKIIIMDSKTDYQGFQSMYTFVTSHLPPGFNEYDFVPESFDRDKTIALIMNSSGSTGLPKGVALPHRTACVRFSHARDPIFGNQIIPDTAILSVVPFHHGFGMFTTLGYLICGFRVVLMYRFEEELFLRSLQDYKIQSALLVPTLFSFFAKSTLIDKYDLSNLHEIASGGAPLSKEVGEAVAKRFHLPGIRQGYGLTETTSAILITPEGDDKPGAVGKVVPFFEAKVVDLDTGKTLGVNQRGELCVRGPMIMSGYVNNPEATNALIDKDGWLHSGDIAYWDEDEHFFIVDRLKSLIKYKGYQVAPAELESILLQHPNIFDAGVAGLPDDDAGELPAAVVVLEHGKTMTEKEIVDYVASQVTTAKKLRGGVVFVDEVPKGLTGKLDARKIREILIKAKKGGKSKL
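Biochemical qHTS of compounds, final roughly 60 µM downward over six points, against 10 nM purified firefly luciferase using Km concentrations of substrates (10 uM D-luciferin, 10 uM ATP) in Tris acetate pH 7.5 buffer; luminescence output.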
ELG1 repair inh: qHTS screen for small molecules that inhibit ELG1-dependent DNA repair in human embryonic kidney (HEK293T) cells expressing luciferase-tagged ELG1; AID 504467, 2011; Potency, µM (titrated, usually from 46.1 µM), hits mostly inhibitors; HEK293T ELG1-luciferase reporter, luminescence, 16 h; DNA damage induced by 5-fluorouridine; hit rate 2.3% among 330,000; note: nearly all actives have a fitted effect of over 55% in size
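Step one: seed 2,000 cells per well. Step two: pin-transfer compound or DMSO alongside 5-fluorouridine. Step three: incubate 16 hr, 37 °C, 5% CO2. Step four: add ONE-Glo, wait 30 min, read luminescence.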
SMN2 splice up: qHTS Assay for Enhancers of SMN2 Splice Variant Expression; HEK293 SMN2-luciferase splicing reporter, luminescence, 30-36 h; Potency, µM (highest dose often 46.1 µM), most hits filed as activators; hit rate 2.8% among 210,000; AID 1458, 2008; note: nearly all actives have a fitted effect of over 55% in size
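HEK293 cells carry an SMN2 minigene-luciferase reporter in which exon 7 inclusion puts luciferase in frame. Cells were seeded at 2000 cells/well, attached for 10-12 hours, then exposed to compounds for 30-36 hours at 37C before ONE-Glo luminescence.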
ELG1 genotox: qHTS screen for small molecules that induce genotoxicity in human embryonic kidney (HEK293T) cells expressing luciferase-tagged ELG1 | HEK293T ELG1-luciferase reporter, luminescence, 16 h | Potency, µM (top dose mostly 46 µM), most hits filed as activators | hit rate 1.3% among 330,000 | AID 504466, 2011; note: nearly all actives have a fitted effect of over 60% in size
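Step 1: seed 2,000 HEK293T ELG1-luciferase cells per well. Step 2: add compound or DMSO, incubate 16 hr at 37 °C. Step 3: ONE-Glo, 30 min at room temperature, read luminescence.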
Rab9 promoter act: qHTS Assay for Rab9 Promoter Activators. Huh7 Rab9 promoter-luciferase reporter, luminescence, 24 h. AID 485297, 2010. Potency, µM (titrated, usually from 9.22 µM), actives largely listed as activators. hit rate 2.8% among 320,000; note: nearly all actives have a fitted effect of over 60% in size
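Stable Rab9-luc Huh7, 1500 cells/well, 2 h settle; cmpd in DMSO, 24 h, 37 °C/5% CO2; luciferase reagent 10 min RT; luminescence.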
NPC1 promoter act: qHTS Assay for NPC1 Promoter Activators | Huh7 NPC1 promoter luciferase reporter, 24 h | Potency, µM (series often up to 9.22 µM), hits mostly activators | hit rate 2.4% among 320,000 | AID 485313, 2010; note: nearly all actives have a fitted effect of over 60% in size
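Stably transfected Huh7 (NPC1 promoter→luciferase), 1500 cells/well in Opti-MEM + 10% FBS, 2 h settle, then compound 24 h at 37 °C. Luminescence after 10 min with Amplite reagent.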
Large screens that a line does not name were inactive. An excerpt weighted towards active compounds, which were near 9.4% of everything screened. Calls come from the whole dose curve; as a rule, active = well fitted curve in the direction sought with a large enough effect; inconclusive = small, poorly fitted or top-dose-only effect, or another doubt; inactive = no such curve, though single readings can be large; an effect the other way counts as inactive or inconclusive.

COc1ccc(NC(=O)c2ccc(Cn3cc(Cl)cn3)cc2)cc1	none (no result: SMN2 splice up)
CC(C)Cn1c(N)c(C(=O)NCC2CCCO2)c2nc3ccccc3nc21 (stereo not given)	ELG1 repair inh 8.9µM
Cc1ccc(NC(=O)CCNC(=O)c2ccc(Br)cc2)cc1S(=O)(=O)N1CCOCC1	ELG1 repair inh inconclusive (no result: SMN2 splice up)
COc1ccc(Oc2ncc3nc(-c4cccs4)c(=O)n(C)c3n2)cc1	none (no result: FLuc modulator, ELG1 repair inh, ELG1 genotox, Rab9 promoter act, NPC1 promoter act)
C[C@H]1C[C@H]2[C@H]3CCC4=CC(=O)C=C[C@@]4(C)[C@]3(F)[C@H](O)C[C@]2(C)[C@@]1(O)C(=O)COP(=O)(O)O	none (no result: FLuc modulator, ELG1 repair inh, ELG1 genotox, Rab9 promoter act, NPC1 promoter act)
COc1cc(CNC23CC4CC(CC(C4)C2)C3)ccc1OCc1ccccc1	none
O=C(NCc1ccccc1)C1CCN(C(=O)c2cnn(-c3ccccc3)c2-n2cccc2)CC1	none (no result: ELG1 repair inh, ELG1 genotox, Rab9 promoter act, NPC1 promoter act)
COc1cc(CNc2ccc(N3CCCC3)cc2)ccc1OCc1ccccc1	FLuc modulator 6.01µM, ELG1 repair inh inconclusive, ELG1 genotox inconclusive
O=C(N/N=C/c1cn(Cc2ccccc2)c2ccccc12)c1cccnc1	FLuc modulator inconclusive, ELG1 genotox inconclusive
COc1cc(/C=N/Nc2nc3ccccc3[nH]2)ccc1O	FLuc modulator 4.78µM, ELG1 repair inh inconclusive, ELG1 genotox inconclusive
COc1ccc(CCNC(=O)Cn2cc(C(=O)c3ccc(Cl)cc3)c(=O)c3ccc(C)nc32)cc1OC	none (no result: ELG1 repair inh, SMN2 splice up, ELG1 genotox, Rab9 promoter act, NPC1 promoter act)
CCOC(=O)c1ccc(NC(=O)CCCc2nc(-c3ccccc3Cl)no2)cc1	none (no result: ELG1 repair inh, ELG1 genotox, Rab9 promoter act, NPC1 promoter act)
Cc1cc(C(=O)COC(=O)CNC(=O)c2ccco2)c(C)n1Cc1ccco1	FLuc modulator inconclusive, ELG1 repair inh inconclusive
O=C(Nc1ccccc1F)N1CCc2ccccc2C1	FLuc modulator 15.1µM, ELG1 repair inh inconclusive, ELG1 genotox 18.3µM, Rab9 promoter act 2.82µM, NPC1 promoter act 1.26µM (no result: SMN2 splice up)
O=C(N/N=C/C(Cl)=C\c1ccccc1)c1cnccn1	FLuc modulator 11µM, ELG1 repair inh inconclusive, ELG1 genotox inconclusive
COc1cc2[nH]c(=O)n3nc(-c4ccccc4)nc3c2cc1OC	ELG1 repair inh 20.6µM
O=C(Nc1nnc(-c2ccccc2F)s1)C1CCCO1 (stereo not given)	FLuc modulator 15.1µM, ELG1 repair inh inconclusive, SMN2 splice up 5.01µM, ELG1 genotox inconclusive, Rab9 promoter act 2.51µM, NPC1 promoter act 3.55µM
O=C(Nc1ccc(Oc2ccc(NC(=O)Nc3ccc([N+](=O)[O-])cc3)cc2)cc1)Nc1ccc([N+](=O)[O-])cc1	none (no result: SMN2 splice up)
Cn1c(=O)[nH]c(=O)c2c1nc(N1CCCCCC1)n2CCCSc1nc2ccccc2o1	ELG1 repair inh 23µM (no result: SMN2 splice up)
CCOC(=O)c1ccccc1NC(=O)CSc1nnc(Cc2cccn2C)n1-c1ccc(F)cc1	Rab9 promoter act 3.16µM
CCOC(=O)c1sc(Nc2nc3c(OC)cccc3s2)cc1C	FLuc modulator 7.57µM, ELG1 repair inh inconclusive, Rab9 promoter act inconclusive, NPC1 promoter act inconclusive
COc1cc(OC)cc(C(=O)NCC(=O)OCC(=O)c2cc(C)n(Cc3ccco3)c2C)c1	FLuc modulator 27µM
O=C(COc1ccc(F)cc1)OCc1cc(=O)n2nc(C3CCCCC3)sc2n1	none (no result: ELG1 repair inh, SMN2 splice up, ELG1 genotox, Rab9 promoter act, NPC1 promoter act)
Cn1cc(CNCc2ccc(OC(F)(F)F)cc2)c(-c2ccc3c(c2)OCCO3)n1	none (no result: SMN2 splice up)
COc1ccc(Cl)cc1NC(=O)Cn1c2ncccc2c(=O)n1-c1ccc(C)c(C)c1	none (no result: ELG1 repair inh, SMN2 splice up, ELG1 genotox, Rab9 promoter act, NPC1 promoter act)
CCn1c(SCC(N)=O)nnc1C(C)C	none
COc1cc(CNC(C)(C)CO)ccc1OCC(=O)NC(C)(C)C	none
CCOC(=O)c1ccc(N2C=C(C(=O)OC)C(c3ccc(OC)c(O)c3)C(C(=O)OC)=C2)cc1	FLuc modulator 17µM, ELG1 repair inh inconclusive (no result: SMN2 splice up)
O=c1c(Cl)c(NCCCO)cnn1-c1nc2ccccc2[nH]1	FLuc modulator 12µM, ELG1 repair inh inconclusive, SMN2 splice up inconclusive, ELG1 genotox 16µM, Rab9 promoter act inconclusive, NPC1 promoter act inconclusive
Cn1c(=O)c2c(nc(NCCCO)n2C/C=C/c2ccccc2)n(C)c1=O	ELG1 repair inh 11.6µM
